Laboratory results taken from PubChem BioAssay (NCI).
The panel holds about 83,000 compounds, 20% with a hit somewhere; the sample as a whole holds those more often.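 Single-dose data. Exposure time 48 hours. Values below 10 considered active.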 A number with no mark means an inactive call. Activity calls are given as the source filed them.

What follows are compounds tested on HL-60(TB) leukemia (assay: NCI-60 one-dose screen, 48 h (100 = growth as untreated, 0 = no growth, -100 = all killed)). Details: 10 µM unless noted.

Structure (SMILES)	growth
Cc1ccc(/C=C2\COc3ccc(O)c(O)c3C2=O)cc1	-15% (active)
CSc1nc(N)c2[nH]c(-c3cc4ccccc4[nH]c3=O)nc2n1	88.8%
CN1C(=O)C(=Cc2cn(Cc3ccccc3)c3ccc(Br)cc23)C(=O)N(C)C1=O	73.3%
C(=C\c1ccccc1)/CN1CCN(C(c2ccccc2)c2ccccc2)CC1	85.3%
CN1CCN(CCCOc2cccc3nc(Nc4ccc(F)c(F)c4)ccc23)CC1	38.8%
Fc1ccccc1Nc1ccc2nnc(-c3ccncc3)n2n1	92.6%
O=C(N/N=C/c1c(Cl)cccc1Cl)c1cccc(Nc2ccnc(C(F)(F)F)c2)c1	98.3%
Cc1ccc(C(=O)N/N=C/c2cccc(Oc3ccccc3)c2)cn1	9.21% (active)
COc1ccccc1-n1c(-c2sc(NC(C)=O)nc2C)n[nH]c1=S	101%
Nc1nnc2cc(F)ccc2n1	107%
Cn1/c(=N\N=C\c2ccccc2OCCO)sc2ccccc21	92.5%
